Consider 29 molecules from PubChem BioAssay AID588453 (National Center for Advancing Translational Sciences (NCATS), 2011).

Out of some 390,000 compounds screened, about 4,000 (1%) were called active. Another 4% or so got no clear call; they are omitted. Calls come from the whole dose curve; as a rule, active = well fitted inhibition curve with a large enough effect; inconclusive = small, poorly fitted or top-dose-only effect; inactive = no such curve, though single readings can be large or run the other way. Shown is part of a subset that was picked to be rich in actives. Entries that show only a call come without a potency.
Potency is the fitted concentration of half-maximal effect.

For the assay, the target named is Thioredoxin reductase 1, cytoplasmic (Rattus norvegicus) (UniProt O89049). The assay can be described thus: qHTS Assay for Inhibitors of Mammalian Selenoprotein Thioredoxin Reductase 1 (TrxR1): qHTS. Note: nearly all actives have a fitted effect of over 65% in size. To be noted: recombinant rTrxR1, NADPH fluorescence consumption, selenite substrate; series mostly up to 114 µM. From the text: The selenoprotein thioredoxin reductase (TrxR; EC 1.8.1.9) is a FAD containing homodimeric pyridine nucleotide-disulfide oxidoreductase with many cellular roles. Together with NADPH and its prime substrate thioredoxin (Trx), the enzyme forms the core of the Trx system. The mammalian Trx system exerts a wide spectrum of functions including redox regulation, antioxidant defense, regulation of transcription factors as well as support of cell growth and replication. Many of these functions involve the reduction of Trx, which may subsequently reduce a number of different substrates including ribonucleotide reductase, peroxiredoxins or NFkB. Mammalian TrxR itself also has a broad substrate specificity, reducing both protein and non-protein substrates, including low molecular weight compounds such as dehydroascorbate, lipoic acid, ubiquinone, and juglone. In addition, several drugs in clinical use for anticancer treatment are indeed known to target TrxR1.
Chain of Thioredoxin reductase 1, cytoplasmic (Rattus norvegicus) (O89049 whole entry, looked up): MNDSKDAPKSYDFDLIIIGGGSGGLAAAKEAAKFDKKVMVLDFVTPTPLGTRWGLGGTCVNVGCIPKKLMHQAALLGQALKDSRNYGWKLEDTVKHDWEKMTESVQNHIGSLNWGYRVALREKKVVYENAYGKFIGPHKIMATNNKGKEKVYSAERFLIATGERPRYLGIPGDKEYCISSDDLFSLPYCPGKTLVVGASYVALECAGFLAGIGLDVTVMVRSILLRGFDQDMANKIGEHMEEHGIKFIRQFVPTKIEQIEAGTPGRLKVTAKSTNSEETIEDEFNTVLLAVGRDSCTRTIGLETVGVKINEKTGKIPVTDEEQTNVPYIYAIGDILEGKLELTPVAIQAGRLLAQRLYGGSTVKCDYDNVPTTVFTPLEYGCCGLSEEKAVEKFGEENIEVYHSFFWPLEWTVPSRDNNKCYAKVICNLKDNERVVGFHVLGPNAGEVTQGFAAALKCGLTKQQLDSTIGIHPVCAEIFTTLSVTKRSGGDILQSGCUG
This BioAssay is a validation of an NADPH fluorescence-based, dual-purpose qHTS rTrxR1 assay designed to find potential inhibitors and substrates of rTrxR1. For this particular BioAssay, actives are potential inhibitors. See related BioAssay for substrate data deposition.
NIH Molecular Libraries Probe Production Network [MLPCN]
NIH Chemical Genomics Center [NCGC]
Assay Provider: Elias Arner, Karolinska Institute
Assay protocol: 2 uL of reagents (buffer in column 4 as negative control and 90 nM rTrxR1 in columns 1-3 and 5-48) were dispensed into Greiner black solid-bottom 1,536-well assay plates, followed by 1 uL of NADPH (400 uM final concentration) to each well. The plates were centrifuged at 1000 rpm for 15 seconds and subsequently incubated for 5 min at room temperature (~22 deg C) to allow for rTrxR1 reduction. Compounds (23 nL) were then transferred via Kalypsys pin tool equipped with 1536-pin array (10 nL slotted pins, V&P Scientific, San Diego, CA). In addition, a duplicate 2-fold serial dilution of the control compounds auranofin, a known gold-based TrxR1 inhibitor, and juglone (5-hydroxy-1,4-naphthoquinone), a natural TrxR1 substrate, were pin-transferred to columns 2 and 3, respectively. After incubation for 15 min at room temperature (~22 deg C), 1 uL of selenite (400 uM final concentration) were dispensed to each well. The plate was immediately transferred to a ViewLux high-throughput CCD imager (PerkinElmer), wherein kinetic measurements of NADPH fluorescence (Ex 340 nm, Em 450 nm) were acquired (8 minute kinetic read, see Table 1). Read 1 was utilized to assess the capacity of a compound to serve as an rTrxR1 substrate, i.e. a decrease in NADPH fluorescence compared to the no-compound background is an indication of a substrate behavior for that particular compound. For inhibitory activity of a compound, delta values, computed as the difference in fluorescence intensity between the first and last reads of an 8-minute time kinetic window, were used. All reagents were diluted in an assay buffer consisting of 50 mM Tris-HCl, pH 7.5, 2 mM EDTA, and 0.01% Tween-20.
Throughout the screen, reagent bottle and all liquid lines were made light-tight to minimize reagent degradation. All screening operations were performed on a fully integrated robotic system (Kalypsys, San Diego, CA) containing one RX-130 and two RX-90 anthropomorphic robotic arms (Staubli, Duncan, SC). Library plates were screened starting from the lowest and proceeding to the highest concentration, and a 'double-pinning' step of the highest concentration was required to access higher concentrations of compounds. Vehicle-only plates, with DMSO being pin-transferred to the columns 5-48, were inserted uniformly at the beginning and the end of each library in order to monitor and record any shifts in the background, which can be affected by reagent dispensers or loss in enzyme activity over time. […]
On to `O=C1N=c2ccccc2=C/C1=C\c1c(O)[nH]c(=S)[nH]c1=O`, for which the Potency is 17.8 µM (active).
Same read-out and setting: the same measure for `CC(C)c1c(CN(C)C(C)Cc2ccccc2)n(C)n(-c2ccccc2)c1=O` (centres undefined): “inactive”.
Still for that read-out and setting: then `COC(=O)C1=C(c2ccc(F)cc2OCc2ccccc2)C[C@@H]2CC[C@H]1N2C(=O)NCc1ccc(Cl)cc1`, with “inactive”; and `C[C@@H]1C[C@@H]2O[C@H]2/C=C\C=C\C(=O)Cc2c(Cl)c(O)cc(O)c2C(=O)O1`, with 12.6 µM (active).
Still for that read-out and setting: the same measure for `c1ccc(CCNC2CCCCCC2)cc1`: “inactive”.
In the case of `ClCCN(CCCl)c1ccc(C=Nc2ccc(/C=C/c3ccnc4ccccc34)cc2)cc1`, the Potency result was “inactive”.
On the same count and under the same terms, then `C=CCN1CCC23c4c5ccc(O)c4O[C@H]2C(=O)CC[C@@]3(O)C1C5` (some centres undefined), with “inactive”; and `OCC#CC[N+]1(CC#Cc2ccccc2)CCCC1`, with “inactive”.
The same measure, in the same setting: then `COc1ccc2[nH]c3c(c2c1)CCN[C@H]3C`, with “inactive”; and `COc1ccccc1N=Nc1c(O)[nH]c(=S)[nH]c1=O`, with “inactive”.
Still for that read-out and setting: the same measure for `CCCCn1c(O)c(C(CC)=NCc2ccco2)c(=O)[nH]c1=O`: “inactive”; for `COc1ccc(NC(=O)c2cn(CCC#N)nc2-c2ccc([N+](=O)[O-])cc2)cc1`: “inactive”; for `CCC1(C)CC(=O)NC1=O` (centres undefined): “inactive”.
Regarding `CCOc1ccc(C2SCC(=O)Nc3c2c(C)nn3C2CCOC(C)(C)C2)cc1` (centres undefined), the Potency result was “inactive”.
Same read-out and setting: the same measure for `O=C(Cn1c(=O)n(CC2CS2)c2ccccc21)N1CCCCC1` (centres undefined): “inactive”.
On the same count and under the same terms, then `CC(=O)Nc1ccc(C(=O)C(Cc2ccccc2)N(C)C)cc1` (centres undefined), with “inactive”.
On the same count and under the same terms, the same measure for `CC[C@H]1CN2CCc3cc(OC)c(OC)cc3[C@@H]2C[C@@H]1C[C@H]1NCCc2cc(OC)c(OC)cc21`: “inactive”; for `O=C1NC(=O)N(c2ccccc2)C(=O)/C1=C/c1ccc([N+](=O)[O-])s1`: 22.4 µM (active).
Consider `COC(=O)C1=C(c2ccc(C(C)=O)cc2)C[C@@H]2CC[C@H]1N2C(=O)NCCNC(C)=O`, for which the activity change, negative = inhibition was 17.4% [at 57.1 µM] (inactive).
As to `Cc1cccc(Cn2cccc(C(=O)Nc3ccc4c(c3)OCCO4)c2=O)c1`, the Potency result is “inactive”.
On the same count and under the same terms, the same measure for `N#Cc1c(Cl)c(Cl)c(Cl)c(C#N)c1Cl`: 0.282 µM (active); for `CCOc1ccc(-c2cc(C)n3nc(C(=O)Nc4ccc(C)c(C)c4)cc3n2)cc1`: “inactive”.
Same read-out and setting: the same measure for `CN(C)CCCN=Cc1c(O)n(Cc2ccco2)c(=O)[nH]c1=O`: “inactive”.
Still for that read-out and setting: then `Cn1cc(/C=C/c2nc3ccccc3c(=O)n2-c2ccccc2)c2ccccc21`, with “inactive”.
With `O=c1c2ccccc2nc(/C=C/c2ccco2)n1-c1ccccc1O`, the Potency is 15.8 µM (active).
Still for that read-out and setting: the same measure for `COCCNC(=O)CN1C2CCC1CC(O)(c1cccnc1)C2` (centres undefined): “inactive”.
As to `C=CCN(CC=C)C(=O)Nc1ccc(OCC)cc1`, the activity change, negative = inhibition was 11.4% [at 57.1 µM] (inactive).
Regarding `O=C(COC(=O)Cc1ccccc1)Nc1ccc(F)cc1`, the Potency result is “inactive”.
As for `CCOC(=O)c1ncn2c1[C@@H]1CCCN1C(=O)c1cc(OC)ccc1-2`, the Potency result was “inactive”.
